# Shown are actives, neighbours in structure and some others; about 3.1% of the full set was active somewhere.
# EWS-Fli block: EWS/Fli-driven NR0B1 reporter inhibitors, primary screen, A673 cells, NR0B1 luciferase, luminescence, MLPCN library | viability-normalised | inhibition, % at 12.6 µM | hit rate 0.67% among 350,000;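 active means mean inhibition of at least 50% after viability correction, with every replicate also passing that limit; inconclusive means mean reaches 50% but only one of two replicates passes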;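 further: firefly luciferase signal divided by Alamar Blue viability fluorescence both relative to DMSO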
# PAX8 reporter: inhibitors of PAX8-driven TPO luciferase reporter, primary screen, RMG-I cells, single concentration; SteadyGlo, 24 h; inhibition, % at 12.6 µM; hit rate 1.2% among 360,000; AID 652154, 2013;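 active means mean replicate inhibition at least 60% with every replicate also reaching 60%; inconclusive means only one of the two criteria is met; inactive means mean below 60% and not all replicates reaching 60%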;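 further: luciferase light reporting Pax8 driven TPO promoter activity; plate controls were median of neutral control wells for no effect and mitoxantrone controls for full effect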
# Statin myotox sup: suppressors of statin myotoxicity in C2C12 myotubes, primary screen, cell-based, single point, plate reader; C2C12 myotubes + simvastatin, ATP luminescence, 48 h; scaled: DMSO 0, geranylgeraniol control 100; rescue of ATP level, % at 7.49 µM; hit rate 0.78% among 330,000; AID 602340, 2012;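 active means mean ATP rescue above about 67%, or every replicate alone reaching that limit, limit read from the data, passing the limit was not always enough; inconclusive means no clear call, values can overlap the other calls; inactive means mean under the limit and some replicate under it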;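 further: myotubes were challenged with 10 µM simvastatin during compound exposure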
# miR122 inh: miR-122 Renilla sensor signal increase in Huh7, primary screen, miR-122 inhibitor project, cell-based, single point, plate reader; Huh7 miR-122 Renilla luciferase sensor, 48 h; neutral wells = 0, positive control = 100; activation (reporter increase), % at 12.5 µM; hit rate 0.3% among 340,000;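 active means mean replicate activation score at least 90 and every replicate individually at or above 90; inconclusive means only one of the two criteria met; inactive means neither criterion met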;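 further: higher luciferase means less miR-122 activity so hits act as miR-122 inhibitors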
# GSIS activator: GLuc luminescence reporter in INS-1E cells, primary screen for activators of glucose-dependent secretion of insulin; activation, % at 16.6 µM; INS-1E GLuc reporter insulin secretion, 2-3 h; hit rate 0.61% among 370,000;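 active means lowest replicate activation of at least 40%, so every replicate reaches that level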;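 further: 0% = median of neutral control wells and 100% = median of IBMX positive control wells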
# HIV Env fusion: inhibitors of HIV-1 Env-driven cell-cell fusion, primary screen, HeLa-JRFL effector, CEM21 target cells, luciferase | inhibition, % at 12.3 µM | AID 651610, 2012 | hit rate 1.1% among 360,000;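 active means mean replicate inhibition score of at least 50 and every replicate individually at or above 50; inconclusive means only one of the two criteria met; inactive means mean below 50 and not all replicates reaching 50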;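 further: 0% = plate neutral controls and 100% = maraviroc near 300 nM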
# * = called active by the depositor; i = inactive; ? = inconclusive; nt = not tested or not shown; [ ] = another dose, or the depositor's remark.
SMILES,EWS-Fli block,PAX8 reporter,Statin myotox sup,miR122 inh,GSIS activator,HIV Env fusion
C[C@@H]1CN([C@H](C)CO)C(=O)c2cccc(NS(=O)(=O)c3ccc(Cl)cc3)c2O[C@@H]1CN(C)C(=O)Nc1ccc2c(c1)OCO2,-10.7,11.6,46.2,4.0[16.7 µM],-10.1,-27.6[16.7 µM]
Cc1cccn2c(=O)nc(SCC(=O)N3CCCCC3)nc12,5.4,2.9,-9.1,nt,43.2*,5.1
COc1ccc(-c2cnc3c(c2)C(=O)N([C@H](C)CO)C[C@H](C)[C@@H](CN(C)Cc2ccc(C(=O)O)cc2)O3)cc1,-6.5,17.9,-4.7,8.7[16.7 µM],6.4,28.2[16.7 µM]
COc1ccc(Nc2ccnc3ccccc23)cc1,nt,nt,nt,0.5,nt,nt
C[C@@H]1CN([C@H](C)CO)C(=O)c2cccc(NC(=O)Nc3cccc4ccccc34)c2O[C@@H]1CN(C)S(=O)(=O)c1ccc(Cl)cc1,-2.0,84.3*,nt,nt,-12.7,nt
O=[N+]([O-])c1ccc(N=Nc2c(Cl)cc(O)cc2Cl)cc1,-15.4,97.7*,-40.7,-25.3,-32.0,85.1*
CCOC(=O)[C@@H]1[C@H]2COc3ccccc3[C@@H]2N2C(=O)N(c3cccc(F)c3)C(=O)[C@]12C,2.8,9.0,2.4,0.7,-1.3,25.7
COc1ccc2cc(C(=O)NCCO)sc(=O)c2c1OC,nt,3.9,3.6,7.5,nt,-114.2
CC(C)CCSc1nc(N)c(C#N)cc1C#N,nt,nt,23.4,-11.0,-10.6,82.5*
O=C(Cc1ccsc1)NNC(=O)c1ccccc1Cl,6.2,2.5,8.2,nt,41.7*,5.3
O=C(c1ccccn1)N1CC2(C1)[C@@H](c1ccccc1)[C@H](CO)N2Cc1ccc(Cl)cc1,2.1,nt,nt,nt,-17.2,nt
COCCNC(=O)c1cc2c(c(-c3cccc(-c4cccc(F)c4)c3)n1)[C@H](CCO)N(S(=O)C(C)(C)C)C2 (some centres not stated),4.9,61.6*,nt,nt,-8.2,6.3[16.7 µM]
Cc1c(C(=O)OCC(=O)N2CC(=O)Nc3ccccc32)oc2ccc(Br)cc12,nt,nt,-18.6,-5.9,72.9*,nt
CCCC#Cc1cnc2c(c1)C(=O)N([C@H](C)CO)C[C@@H](C)[C@H](CN(C)C(=O)CCN1CCCCC1)O2,-0.6,-13.6,1.4,-10.7[16.7 µM],2.7,nt
CCS(=O)(=O)N[C@H]1C=C[C@H](CC(=O)Nc2ccccc2)O[C@H]1CO,-11.6,nt,nt,nt,6.5,nt
COc1ccccc1CNS(=O)(=O)c1ccc(-c2cnc(C3CC3)o2)cc1,61.2*,33.6,-24.8,nt,-14.4,-107.3
C=CCn1c(O)c(C2=c3ccccc3=NC2=O)s/c1=N/c1nccs1,-5.5,10.0,-4.8,4.3,-0.6,11.5
CN1c2ccc(-c3ccccc3)cc2[C@@H]2[C@@H](CCN2C(=O)NC2CCCCC2)[C@H]1CO,1.8,nt,nt,nt,-16.4,nt
COC(=O)c1c(NC(=O)C(C)(C)C)sc2c1C(C(=O)OC)CC2 (configuration not stated),nt,-5.4,nt,1.8,nt,i
C[C@@H]1CCCCO[C@H](CN(C)C(=O)Cc2ccccc2)[C@@H](C)CN([C@H](C)CO)C(=O)c2cc(NC(=O)c3ccncc3)ccc2O1,-3.0,-15.8,nt,8.4[16.7 µM],22.9,3.3[16.7 µM]
Cc1ccccc1S(=O)(=O)N1C[C@@H](O)COC[C@H]2O[C@@H](CC(=O)O)CC[C@@H]21,4.7,-10.8,-18.1,1.5[16.7 µM],10.2,-10.9[16.7 µM]
C[C@H]1CN([C@@H](C)CO)C(=O)c2cc(NC(=O)Nc3ccccc3)ccc2O[C@@H]1CN(C)Cc1ccc(C(=O)O)cc1,-21.8,-6.1,-21.0,-5.0[16.7 µM],8.0,nt
C[C@H](CO)N1C[C@H](C)[C@H](CN(C)C)Oc2c(NC(=O)Nc3ccc(C(F)(F)F)cc3)cccc2C1=O,-5.9,18.9,-1.7,-11.0[16.7 µM],-6.4,nt
CCC(=O)N(C)C[C@H]1Oc2cc(/C=C/c3ccccc3)ccc2S(=O)(=O)N([C@@H](C)CO)C[C@@H]1C,0.4,nt,-3.0,2.8[16.7 µM],-19.0,22.0[16.7 µM]
Cn1c(=S)oc2ccccc21,7.2,2.9,88.8*,-2.8,27.6,8.0
SMILES,EWS-Fli block,PAX8 reporter,Statin myotox sup,miR122 inh,GSIS activator,HIV Env fusion
CCCCNC(=O)c1cc2nc3c(c(C(F)(F)F)n2n1)CCc1ccccc1-3,nt,6.8,75.8*,-5.9,nt,-40.7
CC(C)OCCCNC(=O)c1cccc(NC(=O)c2ccccc2)c1,-0.8,126.5*,11.9,-1.5,-0.7,nt
CS(=O)(=O)N1CC2(C1)[C@H](c1ccccc1)[C@@H](CO)N2Cc1ccccn1,0.6,-12.5,nt,nt,5.3,nt
CC1CC(=O)C(C(C2=C(O)CC(C)CC2=O)c2ccccc2)=C(O)C1 (configuration not stated),-2.0,5.5,100.8*,33.2,-1.5,-13.4
COc1cc(C(=O)c2cc3c(cc2C)OCO3)cc(OC)c1OC,58.4*,83.7*,-68.7,47.4,13.5,-145.0
C=C(C)c1cccc(C(C)(C)NC(=O)Nc2ccc(Cl)cn2)c1,nt,8.5,nt,nt,-27.0,65.3*
O=C(C[C@H]1C[C@H]2c3cc(NC(=O)NC4CCCC4)ccc3O[C@H]2[C@@H](CO)O1)NC1CCCCC1,2.7,3.4,6.9,4.7[16.7 µM],5.8,83.7*[16.7 µM]
Cc1ccccc1-c1ccc2c(c1)O[C@H](CN(C)C(=O)Nc1ccc(C(F)(F)F)cc1)[C@H](C)CN([C@@H](C)CO)S2(=O)=O,7.9,76.8*,-374.7,-14.4[16.7 µM],-8.1,56.1*[16.7 µM]
C[C@H](CO)N1C[C@H](C)[C@@H](CN(C)C(=O)c2ccccc2)OCCCC[C@H](C)Oc2ccc(NC(=O)Nc3cccc4ccccc34)cc2C1=O,4.1,nt,nt,14.7[16.7 µM],11.0,-66.1[16.7 µM]
C[C@H]1CN([C@@H](C)CO)C(=O)CCCn2nncc2CO[C@@H]1CN(C)C(=O)Nc1ccccc1,-10.6,-0.2,-11.0,4.0[16.7 µM],6.5,nt
CN(C)CC(=O)N[C@H]1CC[C@H](CCn2cc(C3CCCC3)nn2)O[C@@H]1CO,7.5,0.9,6.2,nt,7.1,4.3[16.7 µM]
Cc1onc(-c2ccccc2Cl)c1C(=O)N1CCN(c2ccccc2)CC1,nt,nt,37.1,-3.0,-9.5,19.4
COc1cccc(-c2ccc3c(c2)[C@@H]2[C@@H](CCN2C(=O)NC2CCCCC2)[C@H](CO)N3C)c1,4.9,85.9*,nt,nt,-18.4,35.5[16.7 µM]
COc1ccc(NC(=O)N(C)C[C@@H]2Oc3ccc(NC(=O)Nc4ccc(F)cc4)cc3CC(=O)N([C@H](C)CO)C[C@@H]2C)cc1,7.6,nt,-12.8,-1.7[16.7 µM],-9.1,5.3[16.7 µM]
CCCN(C)C[C@H]1OCCCC[C@H](C)Oc2ccc(NC(=O)CCC(F)(F)F)cc2C(=O)N([C@@H](C)CO)C[C@H]1C,-3.5,0.4,4.4,-2.5[16.7 µM],19.3,-20.8[16.7 µM]
COc1cc(S(=O)(=O)NCc2ccncc2)ccc1Br,38.1,26.0,-10.0,61.2,-26.3,64.5*
C[C@@H]1CN([C@H](C)CO)C(=O)CCCn2cc(nn2)CO[C@@H]1CN(C)S(=O)(=O)c1ccc(C#N)cc1,3.6,-11.1,-12.1,-3.9[16.7 µM],4.8,nt
COc1ccc(-c2cn(-c3ccccc3)c(=S)[nH]2)cc1OC,-1.6,-4.5,-10.9,-17.6,-3.5,62.2*
